Screening results (PubChem BioAssay)
This is one part of a sample in which hits are shown more often than they occur.
Pf Dd2 inh: Plasmodium falciparum Dd2 growth inhibition. 120,000 compounds, 4.3% hits. P. falciparum Dd2 growth, SYBR Green, 72 h. Potency, µM (highest dose often 28.9 µM), for the others: at the top dose activity, negative = inhibition, hits mostly inhibitors. AID 1347417; active = well fitted inhibition curve with a large enough effect;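 note: plate controls were DMSO vehicle for no effect and reference drug for full effect; nearly all actives have a fitted effect of over 65% in size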
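Readout: SYBR Green fluorescence, 485 nm excitation, 535 nm emission, after ~16 h lysis at 37C. Before that, Dd2-infected red cells (2.5% hematocrit) grew 72 h with compound, 29 uM top final concentration.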
* hit, by the source's call; [ ] = remark or other dose. Potency is the fitted concentration of half-maximal effect.

CC(C)(C)NC(=O)C[C@@H]1CCNC[C@@H]1Cc1cc(-c2ccc(C(C)(C)C)cc2)on1 was read as Pf Dd2 inh 3.98µM*.
Screening CCOCC(=O)N1CCn2nc(Cc3ccccc3)cc2C1 returned Pf Dd2 inh 3.9%.
Screening Cc1cn2cc(C(=O)N3CCCC4(C3)C(=O)N(C)c3ccccc34)ccc2n1 (centres undefined) returned Pf Dd2 inh -14.4%.
`CCCN1CCCC12Cc1ccccc1CN(C(=O)C(C)C)C2` (centres undefined) gave Pf Dd2 inh 8.91µM*.
Screening O=C(c1ccc(F)cc1)N1CC(Oc2cccc(-c3nc(-c4ccccc4)no3)c2)C1 returned Pf Dd2 inh 0.6%[5.79 µM].
For COc1cccc(NC(=O)Cn2nc(N3CCN(c4ccccc4)CC3)ccc2=O)c1 the results were Pf Dd2 inh -10.3%.
Screening CNC(=O)c1cc(-c2ccc(N3CCOCC3)cc2)cc2c1OCCN2Cc1cccnc1 returned Pf Dd2 inh 10µM*.
Screening CC(C)c1noc([C@@H]2C[C@H]3C(=O)NCCCCCCN(C(=O)c4ccco4)[C@H]3C2)n1 returned Pf Dd2 inh -8.0%.
Screening CCOc1ccc(-c2ccc(NS(=O)(=O)c3ccc(C)cc3)cc2)nn1 returned Pf Dd2 inh 10µM*.
For O=C(Nc1nc(-c2ccccc2)ns1)c1ccc(Cl)cc1 the results were Pf Dd2 inh 10.5%.
Screening O=c1ccc(-c2cc(-c3cccc4cn[nH]c34)cn3cncc23)c[nH]1 returned Pf Dd2 inh inactive.
`CCC1Oc2ccc(NC(=O)c3cccc(OC)c3)cc2CN(Cc2ccccc2)C1=O` (centres undefined) gave Pf Dd2 inh inactive.
For COc1ccc(NC(=O)Cn2cc(S(=O)(=O)c3ccccc3)c(=O)c3cc4c(cc32)OCO4)cc1 the results were Pf Dd2 inh -15.8%.
CCC1CCCCN1CCCNC(=O)c1ccc2c(c1)sc1nc(-c3ccc(F)cc3)cn12 (centres undefined) was read as Pf Dd2 inh 1µM*.
Screening O=C(CN1C(=O)CCc2cc(S(=O)(=O)N3CCOCC3)ccc21)NCc1ccc(Cl)cc1 returned Pf Dd2 inh inactive.
For Cc1ccsc1C(=O)N1CCc2c(nc3cc[nH]n3c2=O)C1 the results were Pf Dd2 inh 31.4%.
Screening Cc1ccc(NC(=O)N2C[C@@H](F)C[C@H]2C(=O)N2CCCCC2)c(C)c1 returned Pf Dd2 inh 37.0%.
`CN1CCN(c2ccc(C(=O)N3CCC(n4cnnc4)CC3)cc2)CC1` gave Pf Dd2 inh -13.1%.
`CCOc1ccccc1NC(=O)c1c(NCc2ccc(C)o2)sc2c1CCCCC2` gave Pf Dd2 inh 12.6µM*.
`Cc1ccc(NC(=O)Cn2c(-c3ccc(F)cc3)nc(C)c(CCO)c2=O)cc1` gave Pf Dd2 inh -4.9%.
Screening CCc1ccc(OCC(=O)NCC(c2ccc(Cl)cc2)N2CCOCC2)cc1 (centres undefined) returned Pf Dd2 inh 11.2µM*.
Screening O=C(CCC[C@@H]1[C@H]2CCCN3CCC[C@@H](CN1C(=O)NCc1ccc(F)cc1)[C@@H]23)NCC1CC1 returned Pf Dd2 inh -15.9%.
`COCc1cc(CNC(=O)c2ccc(C3CCNC3)cc2)[nH]n1` (centres undefined) gave Pf Dd2 inh 6.6%.
For CNC(=O)N1CCCC(Cc2ncc(C)n2C(C)C)C1 (centres undefined) the results were Pf Dd2 inh -12.3%.
`CC1CCC(Nc2ncnc3onc(-c4ccc(Cl)cc4)c23)CC1` (centres undefined) gave Pf Dd2 inh 4.47µM*.
For COc1ccc(-c2cc3c(nc2OC)nc(CC2CC2)n3C)cc1 the results were Pf Dd2 inh -9.8%[44.1 µM].
Screening CCN(CC)C(=O)[C@@H]1CCC[C@@H](NCc2ccc(OC)cc2)CN(C)C(=O)C1 returned Pf Dd2 inh 6.8%[44.1 µM].
For COc1ccc(NC(=O)c2ccc3c(=O)n4nc(Nc5ccccc5C)sc4nc3c2)cc1 the results were Pf Dd2 inh -10.1%.
For CCOc1cc(C(=O)Nc2ccc(-c3cn4cccnc4n3)cc2)cc(OCC)c1OCC the results were Pf Dd2 inh -17.3%.
COc1ccc(-c2ccc3c(N)c(C(=O)Nc4cc(F)ccc4C)sc3n2)cc1 was read as Pf Dd2 inh 21.7%.
COc1ccc2[nH]c3c(c2c1)CCNC31CCN(C(=O)c2ccsc2)CC1 was read as Pf Dd2 inh -23.2%.
For Cc1ccc(CN2CCn3c(nnc3[C@@H]3C[C@@H](O)CN3C)C2)s1 the results were Pf Dd2 inh 1.6%.
For COc1ccc(F)c(CN2CCCC(O)(CN3CCC(C)CC3)C2=O)c1 (centres undefined) the results were Pf Dd2 inh 3.98µM*.
For Cc1ccc2nc(SCCC(=O)N3CC[C@@](C)(O)[C@@H](O)C3)cc(C)c2c1 the results were Pf Dd2 inh 8.1%.
C#CCOc1ccc(-c2nnc(Nc3cccc(C)c3)c3ccccc23)cc1 was read as Pf Dd2 inh -3.6%.
For Brc1ccc(CN2CCC(c3nc4ncccc4[nH]3)C2)cc1 (centres undefined) the results were Pf Dd2 inh -25.9%.
For O=C(c1ccccc1)n1nc(-c2ccccc2)nc1NCc1ccc(F)cc1 the results were Pf Dd2 inh 13.0%.
`CNC(=O)[C@@H]1CN(C(=O)c2ncoc2-c2cccc(C)c2)C[C@H]1CO` gave Pf Dd2 inh 12.0%.
CCNC(=O)c1ccc(CN2C(=O)NC3(CCS(=O)(=O)CC3)C2=O)cc1 was read as Pf Dd2 inh -5.7%.
For NS(=O)(=O)c1ccc(C(=O)N2CCCC(c3ccn[nH]3)C2)cc1 (centres undefined) the results were Pf Dd2 inh -9.8%.
O=C1CCN(C(=O)c2ccoc2)CCCCCCN1 was read as Pf Dd2 inh -10.8%.
Screening COc1ccc(CNC(=O)CCc2conc2-c2ccc(C)cc2)cc1 returned Pf Dd2 inh -3.2%.
`O=C(NC1CCCCC1)c1ccc2c(c1)sc1nc(-c3ccc(F)cc3)cn12` gave Pf Dd2 inh -10.0%.
Screening Cc1ccc(CNC(=O)Cn2cccc2-c2nc(-c3ccccc3)no2)cc1 returned Pf Dd2 inh 20.4%.
For CC(C)c1ccc(NC(=O)Cn2c(=O)n(CC3CCC(C(=O)NCCc4ccccc4)CC3)c(=O)c3ccccc32)cc1 (centres undefined) the results were Pf Dd2 inh 3.16µM*.
Screening O=C([C@@H]1C[C@H](F)CN1C(=O)Cc1ccc(F)cc1)N1CCCCC1 returned Pf Dd2 inh 65.5%.
`CC(=O)N1Cc2ccccc2CC2(CCN(C)CC2)C1` gave Pf Dd2 inh -20.8%[44.1 µM].
For O=C(O)C[C@@H]1CCN(C(=O)Cc2ccccc2)C[C@@H]1CCN1CCN(c2ccccn2)CC1 the results were Pf Dd2 inh -21.4%.
For COc1ccc(-c2cc(-c3ccc(F)cc3OC)cn3cncc23)cc1 the results were Pf Dd2 inh 6.31µM*.
Screening COCCNC(=O)[C@@H]1C[C@H](Oc2cccnc2)CN1C(=O)c1cnc(C)cn1 returned Pf Dd2 inh 15.3%.
Screening CCc1ccc(C(=O)N2CCC3(CC2)OCC(C(=O)N2CCCC2)N3C(=O)c2cccc(C)c2)cc1 (centres undefined) returned Pf Dd2 inh -14.6%.
Cc1ccsc1C(=O)NCC1Cn2cccc2CN1C (centres undefined) was read as Pf Dd2 inh -9.3%.
Screening CC(C)NC(=O)N1CC[C@H](c2nc3ccc(F)cc3[nH]2)C1 returned Pf Dd2 inh inactive.
